Rab9 prom act: qHTS Assay for Rab9 Promoter Activators | Huh7 Rab9 promoter-luciferase reporter, luminescence, 24 h | Potency, µM (doses to about 9.22 µM), for the others: at the top dose activation, negative = inhibition, hits mostly activators | 320,000 tested, 2.8% active; note: % of control where 0% means no effect; nearly all actives have a fitted effect of over 60% in size
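Cells were plated at 1500 per well in reduced-serum medium with 10% FBS and left 2 h. Compound in DMSO was then added for 24 h at 37 °C. Reporter signal was read by luminescence after 10 min with luciferase detection reagent.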
SMN2 splice enh: qHTS Assay for Enhancers of SMN2 Splice Variant Expression; 210,000 tested, 2.8% active; HEK293 SMN2-luciferase splicing reporter, luminescence, 30-36 h; Potency, µM (highest dose often 46.1 µM), inactives show at the top dose activity change, positive = activation, usual class: activators; note: % of control where 0% means no effect; nearly all actives have a fitted effect of over 55% in size
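HEK293 cells carry an SMN2 minigene-luciferase reporter in which exon 7 inclusion puts luciferase in frame. Cells were seeded at 2000 cells/well, attached for 10-12 hours, then exposed to compounds for 30-36 hours at 37C before ONE-Glo luminescence.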
ELG1 genotoxic: qHTS screen for small molecules that induce genotoxicity in human embryonic kidney (HEK293T) cells expressing luciferase-tagged ELG1; 330,000 tested, 1.3% active; Potency, µM (highest dose often 46 µM), inactives show top-dose activity change, positive = activation, actives largely listed as activators; HEK293T ELG1-luciferase reporter, luminescence, 16 h; AID 504466, 2011; note: % of control where 0% means no effect; nearly all actives have a fitted effect of over 60% in size
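Screening used a luciferase reporter fused to human ELG1 in HEK293T cells. Luminescence was read on a CCD plate imager after 16 hr exposure and 30 min ONE-Glo incubation.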
FLuc modulator: qHTS profiling assay for firefly luciferase inhibitor/activator using purifed enzyme and Km concentrations of substrates (counterscreen for miR-21 project); Luciferin 4-monooxygenase (Photinus pyralis), P08659; Potency, µM (top dose mostly 57.5 µM), without a hit: top-dose activity change, negative = inhibition, most hits filed as inhibitors; AID 588342, 2011; 360,000 tested, 6.9% active; purified FLuc, Km substrates, luminescence inhibition;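 note: plate controls were vehicle for no effect and reference inhibitor for full effect; nearly all actives have a fitted effect of over 55% in size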
Target sequence (P08659 whole entry, looked up): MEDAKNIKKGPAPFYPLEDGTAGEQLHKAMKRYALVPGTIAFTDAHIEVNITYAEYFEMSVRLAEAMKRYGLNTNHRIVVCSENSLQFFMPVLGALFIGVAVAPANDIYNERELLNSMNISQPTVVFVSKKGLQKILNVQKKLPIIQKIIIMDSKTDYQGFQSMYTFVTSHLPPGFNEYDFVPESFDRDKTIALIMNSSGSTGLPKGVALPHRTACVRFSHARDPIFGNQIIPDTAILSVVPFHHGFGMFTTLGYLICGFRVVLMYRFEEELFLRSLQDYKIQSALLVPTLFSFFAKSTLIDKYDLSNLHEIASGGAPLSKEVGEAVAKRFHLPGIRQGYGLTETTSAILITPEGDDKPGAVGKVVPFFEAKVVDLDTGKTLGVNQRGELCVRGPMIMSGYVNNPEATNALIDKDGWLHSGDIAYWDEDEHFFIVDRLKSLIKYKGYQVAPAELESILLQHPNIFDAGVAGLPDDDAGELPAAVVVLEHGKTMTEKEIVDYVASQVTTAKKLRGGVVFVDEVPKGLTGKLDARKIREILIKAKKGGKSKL
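Biochemical qHTS of compounds, final roughly 60 µM downward over six points, against 10 nM purified firefly luciferase using Km concentrations of substrates (10 uM D-luciferin, 10 uM ATP) in Tris acetate pH 7.5 buffer; luminescence output.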
ELG1 DNA repair: qHTS screen for small molecules that inhibit ELG1-dependent DNA repair in human embryonic kidney (HEK293T) cells expressing luciferase-tagged ELG1; Potency, µM (titrated, usually from 46.1 µM), inactives show at the top dose activity change, negative = inhibition, most hits filed as inhibitors; AID 504467, 2011; 330,000 tested, 2.3% active; HEK293T ELG1-luciferase reporter, luminescence, 16 h; DNA damage induced by 5-fluorouridine; note: % is set by controls: 0 for no effect and ±100 for the full control effect; nearly all actives have a fitted effect of over 55% in size
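Overnight (16 hr) co-exposure of 2,000 cells/well to 5-fluorouridine and compound at 37 °C preceded detection. Luciferase was quantified via ONE-Glo luminescence; loss of signal denotes inhibition.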
NPC1 promoter act: qHTS Assay for NPC1 Promoter Activators. 320,000 tested, 2.4% active. Huh7 NPC1 promoter luciferase reporter, 24 h. Potency, µM (highest dose often 9.22 µM), without a hit: at the top dose activation, usual class: activators. AID 485313, 2010; note: % of control where 0% means no effect; nearly all actives have a fitted effect of over 60% in size
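Readout is luciferase luminescence, reflecting NPC1 promoter activation in stably transfected Huh7 cells after 24 h compound exposure at 37 °C in reduced-serum medium with 10% FBS.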
* hit, by the source's call; u = inconclusive; x = not tested or not shown; [ ] = another dose, or the depositor's remark. Hits are enriched below; roughly 9.2% of the tested compounds scored in any of these assays. Calls come from the whole dose curve; as a rule, active = well fitted curve in the direction sought with a large enough effect; inconclusive = small, poorly fitted or top-dose-only effect, or another doubt; inactive = no such curve, though single readings can be large; an effect the other way counts as inactive or inconclusive. Potency is the fitted concentration of half-maximal effect.

SMILES | Rab9 prom act | SMN2 splice enh | ELG1 genotoxic | FLuc modulator | ELG1 DNA repair | NPC1 promoter act
COc1ccccc1N1CCN(C(=O)CSc2ccccc2)CC1 | u | 4% | u | u | u | 28%
CCC(C)C(NC(=O)c1ccc(Cl)cc1Cl)C(=O)O (configuration not stated) | -6% | 15% | 0% | 19µM* | 13% | 1%
Cn1cccc1CNC(=O)Nc1ccccc1 | u | u | u | 19µM* | u | 28%
S=C(NCc1ccncc1)Nc1ccc(Cl)cc1Cl | -2% | -25% | -4% | 1% | 16µM* | -3%
Oc1ccc(N2Cc3ccccc3C2)cc1 | 10%[1.84 µM] | x | 3% | -6% | 17% | -1%
CC(=O)Nc1cccc(N(C)S(C)(=O)=O)c1 | -4% | 8% | 0% | -3% | 8% | -1%
Cc1ccc(S(=O)(=O)N2CCN(c3ncnc4sccc34)CC2)cc1 | -21% | x | -10% | 3% | 9.2µM* | -24%
O=C(Cc1ccc(Br)cc1)Nc1cccc(-c2cn3c(n2)SCC3)c1 | -1% | -60% | -13% | u | u | -3%
O=C(Nc1nccs1)c1ccc(-c2ccc(Cl)cc2Cl)o1 | 3.2µM* | 14µM* | u | 0.85µM* | u | 3.5µM*
O=C(/C=C/c1ccccc1)c1ccc(O)cc1O | x | -117% | x | x | x | x
CC[C@]12c3[nH]c4cc(-c5ccco5)ccc4c3CCN1C(=O)[C@@H](CC(=O)NCCC1=CCCCC1)C[C@@H]2C(=O)N1CCN(C(=O)C2CC2)CC1 | x | x | -3% | x | 21µM* | x
CC(=O)N1N=C2c3ccccc3CCC2C1c1cccs1 (configuration not stated) | -3% | x | -1% | -7% | -19% | -4%
C=CCn1c(N)c(C(=O)Nc2cccc(C)c2)c2nc3ccccc3nc21 | 0% | 12% | -2% | -9% | -1% | 0%
Oc1ccc2ccccc2c1/C=N/Nc1nnc(-c2ncc[nH]2)c2ccccc12 | -30% | -116% | 17% | 3.4µM* | u | -18%
CCOc1cc(/C=C/C(=O)O)ccc1OCCO | -5% | x | 2% | -4% | 0% | 1%
CCOc1ccc(NC(=O)c2ccc(OC)cc2)cc1 | 20%[1.84 µM] | 13% | 16% | u | u | u
CCOc1ccc(CCNC(=O)c2cc3c(C)nccc3[nH]c2=O)cc1OCC | -14% | x | -12% | -2% | 21µM* | -4%
COc1ccc(-c2cc(C(=O)OC(C)C(=O)Nc3c(C)n(C)n(-c4ccccc4)c3=O)c3ccccc3n2)cc1 (configuration not stated) | -1% | 23% | 0% | 13µM* | 15µM* | 1%
COc1ccc(/C=N/NC(=O)c2sccc2OCc2ccc(F)cc2)cc1OC | -1% | -11% | 0% | 13µM* | u | -8%
CNc1ccccc(-c2ccc3cc4c(cc3n2)OCO4)c1=O | u | x | u | 3.4µM* | u | u
CCn1c(=O)[nH]c2cc(Cl)c(Cl)cc21 | -11%[46.1 µM] | u | u | -2% | 22% | -1%[46.1 µM]
Cc1ccsc1C(=O)OCc1csc(-c2ccccc2)n1 | 4µM* | 16µM* | 7.3µM* | 0.6µM* | u | u
CCCC(=O)Nc1ccc(-c2csc(N/N=C\c3ccncc3)n2)cc1 | u | x | -13% | 3µM* | u | u
Cc1cc(Cl)ccc1OCC(=O)Nc1nc(-c2cccnc2)cs1 | 9% | x | 14% | -2% | -3% | -3%
CC1CCCN(c2c3c(nc4ccccc24)CCCC3)C1 (configuration not stated) | 1%[1.84 µM] | x | -11% | 0% | -28% | -5%
SMILES | Rab9 prom act | SMN2 splice enh | ELG1 genotoxic | FLuc modulator | ELG1 DNA repair | NPC1 promoter act
Cc1nc2ccc(NC(=O)c3cccc(S(=O)(=O)N(C)c4ccccc4)c3)cc2s1 | 1% | -9%[1.84 µM] | -9% | -1% | 18µM* | -2%
Cc1ccc(-c2csc(NC(=O)/C=C/c3cccs3)n2)cc1C | -1% | -47% | -1% | u | u | 0%
O=C(Nc1ccc(N2CCOCC2)c(S(=O)(=O)Nc2ccccc2Cl)c1)c1ccc(F)cc1 | x | x | -7% | x | 18µM* | x
O=C(NC1CCCCC1)c1ccc(-c2cccc([N+](=O)[O-])c2)o1 | 0.4µM* | x | 2.1µM* | 2.7µM* | u | 0.32µM*
O=S(=O)(Nc1cccc(-c2ccc(N3CCCCC3)nn2)c1)c1cccs1 | x | x | x | 0.95µM* | x | x
CCN(CC(=O)NCc1ccc(Cl)cc1)C(=O)Cc1ccccc1[N+](=O)[O-] | 3.5µM* | x | u | u | u | 2.5µM*
Cc1cc(C)nc(NC(=O)c2ccc(Br)cc2)n1 | -2% | x | -3% | 2% | 1% | 2%
Brc1ccc2cccnc2c1 | 1% | 0% | -1% | 1% | 0% | 0%
CC1CCc2c(sc3nc(CSc4nnnn4C)[nH]c(=O)c23)C1 (configuration not stated) | 3% | x | 7% | u | 16% | 4%
Cc1nn(-c2ccccc2)c2c1C(c1ccc([N+](=O)[O-])cc1)N1C(=N2)C(=O)Nc2ccccc21 (configuration not stated) | 0% | -31% | -8% | -2% | 23µM* | -2%
N/C(=N\OC(=O)COc1ccc(Cl)cc1Br)c1ccncc1 | 3.5µM* | 11µM* | 8.2µM* | 11µM* | u | 3.5µM*
Cc1cc(C)cc(NC(=O)CSc2nc(-c3ccccc3)c3cc(F)ccc3n2)c1 | x | 2% | x | -1% | x | x
Cc1ccc(NC(=O)c2cc(C)n(-c3cccc(C)c3)c2C)cc1 | u | 27% | u | 1.5µM* | u | 15%
C/C(=N\NC(=O)c1c[nH]c2ccccc12)c1ccc(C)o1 | 24% | 3% | 17% | u | u | 10%
O=C(O)COc1ccc(/C=N/Nc2nc(Nc3ccccc3)nc(N3CCCCC3)n2)cc1 | 0% | 11% | -2% | 0.67µM* | -20% | -4%
Cc1cccc(NC(=O)CSc2nc3ccccc3c(=O)n2C)c1 | -6% | x | 6% | -5% | u | -11%
COC(=O)c1ccc(NC(=O)c2cn(-c3cccc(C)n3)cn2)cc1 | 0% | -12% | 3% | 3% | 25% | 4%
CNC(=O)c1cc(Oc2ccc(NC(=O)Nc3ccc(Cl)c(C(F)(F)F)c3)cc2)ccn1 | -22% | x | -9% | -12% | u | -9%
CCOC(=O)c1ccc(NC(=O)Cn2nnc3ccccc32)cc1 | 2.8µM* | -4% | u | 11µM* | u | 3.5µM*
Cn1cc(-c2cc3n(n2)CCC(=O)N3CC(=O)NCc2ccc(Cl)cc2)c2ccccc21 | x | x | x | -5% | x | x
